# MITF TRPM1 HTS – increases MITF-driven TRPM1 promoter luciferase signal | activation, % at 12.5 µM | SK-MEL-5 TRPM1-promoter luciferase, 24 h; % of positive control, neutral wells = 0 | AID 588334 | 300,000 compounds, 0.75% hits;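 active = mean activation of at least 80% with every replicate also reaching 80%; inconclusive = mean reaches 80% but some replicate falls short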;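 also: 0% = neutral control wells and 100% = parthenolide positive control wells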
# Rtt109 HAT inh – inhibitors of Candida albicans Rtt109/Vps75 histone acetyltransferase | Q5AAJ8 | purified Rtt109/Vps75, ThioGlo CoA-SH fluorescence, 4 h | inhibition, % at 34.9 µM | 330,000 compounds, 0.16% hits | AID 540336;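 active = inhibition of at least 50% in every replicate; inconclusive = best replicate reaches 50% inhibition but some replicates fall short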
# Target sequence (Q5AAJ8 whole entry, looked up): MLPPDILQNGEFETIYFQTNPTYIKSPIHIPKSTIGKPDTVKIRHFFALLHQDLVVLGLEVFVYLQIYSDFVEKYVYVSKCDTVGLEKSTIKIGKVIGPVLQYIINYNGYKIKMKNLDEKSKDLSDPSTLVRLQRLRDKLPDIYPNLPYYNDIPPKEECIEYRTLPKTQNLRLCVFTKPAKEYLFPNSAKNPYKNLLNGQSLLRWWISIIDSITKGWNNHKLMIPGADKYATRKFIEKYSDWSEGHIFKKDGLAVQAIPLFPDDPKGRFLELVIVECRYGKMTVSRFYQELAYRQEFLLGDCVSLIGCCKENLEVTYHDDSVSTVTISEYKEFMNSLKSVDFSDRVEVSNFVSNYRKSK
# C2C12 statin – suppression of simvastatin myotoxicity; C2C12 myotubes + simvastatin, ATP luminescence, 48 h; scaled: DMSO 0, geranylgeraniol control 100; rescue of ATP level, % at 7.49 µM; 330,000 compounds, 0.78% hits; AID 602340;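 active = mean ATP rescue above about 67%, or every replicate alone reaching that limit, limit read from the data, passing the limit was not always enough; inconclusive = no clear call, values can overlap the other calls; inactive = mean under the limit and some replicate under it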;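 also: myotubes were challenged with 10 µM simvastatin during compound exposure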
# Wnt bcat act – Wnt/beta-catenin pathway activation | Wnt/beta-catenin reporter cell assay, activator, plate reader | activation, % at 9.35 µM | 300,000 compounds, 1.2% hits | AID 743398; in the data active = activation above about 30%, passing the limit was not always enough; inconclusive = no clear call, values can overlap the other calls;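 also: 0% = neutral control wells and 100% = positive control wells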
# esBAF inh – blocks esBAF chromatin remodeling in mouse ES cells; Bmi1-luciferase knock-in reporter, 24 h; 100% = twice the neutral-well signal; reporter increase, % at 12.5 µM; 350,000 compounds, 2% hits; AID 602393; in the data active = activation above about 40%; inconclusive = no clear call, values can overlap the other calls;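 also: 0% = median of the plate's neutral control wells and 100% = double that signal; a rise in the Bmi1 reporter signal indicates esBAF inhibition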
# Numbers without * were called inactive; u = inconclusive; x = no result given. A selection: hits, their analogues and other compounds. The true share with any hit is near 3.1%.
SMILES,MITF TRPM1 HTS,Rtt109 HAT inh,C2C12 statin,Wnt bcat act,esBAF inh
COc1ccccc1-c1c(C)nn2c(N3CCC4(CC3)OCCO4)cc(C)nc12,-17,9,85*,x,5
Cc1ccccc1-c1nc(Cc2ccccc2)no1,118*,9,x,17,60*
Cc1cccc(Nc2nc(-c3cccs3)cs2)n1,32,-4,11,6,50*
COCC(=O)Nc1ccc2c(c1)C(=O)N(C)[C@@H]1CC[C@@H](CC(=O)NCc3ccccc3F)O[C@@H]1CO2,x,x,-9,x,1
COc1ccc(NC(=O)CN(C)C(=O)CNC(=O)c2sc3ccccc3c2Cl)cc1,93*,2,-6,2,51*
N#C/C(=C\c1cccs1)C(=O)NCC1CCCO1 (stereo not given),x,-16,1,39*,18
COCCNC(=O)C[C@@H]1CC[C@@H]2[C@@H](COc3ccc(NC(C)=O)cc3C(=O)N2C)O1,x,x,3,x,-5
CCCNC(=O)Nc1ccc2c(c1)C(=O)N(C)C[C@H](OC)[C@@H](C)CN(CC1CCCC1)[C@@H](C)CO2,x,x,1,x,1
COCCOc1ccc(C(F)(F)F)cc1Nc1nc2ccccc2o1,70,5,7,x,62*
O=C(C[C@@H]1CC[C@H]2[C@@H](COC[C@H](O)CN2Cc2nccs2)O1)NCc1ccc(Oc2ccccc2)cc1,x,x,32,x,13
COC(=O)CCc1sc(Nc2ccccc2)nc1-c1ccc(OC)cc1,61,1,x,42*,x
CCSc1nc2ccccc2[nH]1,3,5,-12,x,1
C[C@@H]1CN([C@H](C)CO)C(=O)Cc2cc(NS(=O)(=O)c3ccc(F)cc3)ccc2O[C@@H]1CN(C)Cc1ccc(-c2ccccc2)cc1,x,x,40,x,6
O=[N+]([O-])c1nn(-c2ccc3c(c2)OCCO3)n(O)c1=NC1CCCC1,x,1,25,33*,34
c1cncc(-c2nc(-c3ccc4c(c3)OCO4)cs2)c1,85*,-1,x,32*,52*
CO[C@@H]1CN(C)C(=O)c2ccc(NC(=O)Nc3ccccc3F)cc2OC[C@@H](C)N(S(=O)(=O)CC(F)(F)F)C[C@H]1C,x,x,-7,x,10
Fc1ccccc1COc1ccc(/C=N/n2cnnc2)cc1,x,-6,-3,37*,38
Fc1ccc(N2CCN(Cc3ccccn3)CC2)cc1,-7,-1,x,40*,x
O=[N+]([O-])c1ccccc1-c1ccc(C(=S)N2CCCCC2)o1,x,4,12,-2,u
CCOC(=O)C1(Cc2ccccc2)CCCN(C(=O)COc2ccccc2OC)C1 (stereo not given),x,x,x,39*,x
Cc1ccc(S(=O)(=O)N(C)C[C@H]2Oc3ccc(NS(=O)(=O)c4cn(C)cn4)cc3CC(=O)N([C@H](C)CO)C[C@H]2C)cc1,x,x,-16,x,3
Cc1cc(Cl)c2oc(C(=O)N(CCO)Cc3ccccc3)c(C)c2c1,19,18,-3,7,-3
C[C@@H]1CCCCO[C@H](CN(C)C(=O)Nc2ccc(F)cc2)[C@H](C)CN([C@H](C)CO)C(=O)c2cc(NS(=O)(=O)c3cccs3)ccc2O1,x,x,10,x,0
CC(C)CC#Cc1ccc2c(c1)O[C@@H](CN(C)Cc1ccncc1)[C@@H](C)CN([C@@H](C)CO)S2(=O)=O,x,x,-16,x,0
Cc1ccccc1S(=O)(=O)N1C[C@H](O)COC[C@@H]2O[C@H](CC(=O)NCc3ccccc3Cl)CC[C@H]21,x,x,20,x,1
SMILES,MITF TRPM1 HTS,Rtt109 HAT inh,C2C12 statin,Wnt bcat act,esBAF inh
N#Cc1c(NC(=O)c2ccccc2)sc2c1CCC2,44,-2,x,x,x
C[C@H]1CN([C@@H](C)CO)S(=O)(=O)c2ccc(-c3ccncc3)cc2O[C@H]1CN(C)C(=O)C1CCCCC1,x,x,-20,x,9
CC(=O)c1ccc(N=Nc2c(C)[nH][nH]c2=O)cc1,x,0,x,23,x
O=C(NC(=S)NC12CC3CC(CC(C3)C1)C2)c1ccc(F)cc1,x,x,-5,-7,58*
Cc1nc2nc(COc3ccccc3)nn2c(C)c1Cl,x,-1,73*,0,17
N/C(=N\OC(=O)COc1ccc(Br)cc1)c1cccnc1,24,-1,x,5,x
COc1ccc(Cc2nc3ccc(C(=O)N4CCOCC4)cc3o2)cc1,95*,-2,-4,20,78*
Cc1ccc(C(=O)CSc2nnc3ccccn23)c(C)c1,12,1,x,33*,x
Cc1noc(C)c1S(=O)(=O)Nc1ccc2c(c1)C(=O)N([C@H](C)CO)C[C@@H](C)[C@H](CN(C)C(=O)Nc1ccc(F)cc1)O2,x,x,5,x,0
O=C(CSC1=NCCS1)Nc1ccc(F)cc1,-8,5,x,-1,x
COc1ccc(CCNC(=O)C(=O)c2c[nH]c3ccccc23)cc1OC,x,-3,6,1,3
CCCCCc1ccc(OCCCC[n+]2ccccc2)c(CCCCC)c1,-88,u,x,x,x
Cc1ccc(-c2cc(C(=O)N3CCOCC3)c3cc(C)ccc3n2)cc1,28,3,-3,31*,13
CCOc1c2ccoc2nc2c(OC)c(OC)ccc12,x,8,2,0,21
CC(C)(CNC(=O)c1ccc(-c2ccccc2Cl)o1)N1CCOCC1,70,-3,-36,9,71*
O=C(Nc1ccc2ccccc2c1)c1cccc(F)c1,123*,0,-2,46*,50*
N#C/C(=C\c1ccc(N2CCCCC2)o1)C(=O)Nc1cccc(Br)c1,4,14,x,38*,x
COc1cccc(S(=O)(=O)Nc2ccc3c(c2)[C@@H]2C[C@H](CC(=O)NCc4cccc(F)c4)O[C@H](CO)[C@@H]2O3)c1,x,x,2,x,0
CCC(=O)Nc1cccc(-c2nc3ccccc3o2)c1,16,3,-22,17,60*
C[C@H](CO)N1C[C@H](C)[C@@H](CN(C)C(=O)C2CCOCC2)Oc2ncc(-c3ccccc3)cc2C1=O,x,x,5,x,3
CCSc1nc(N)nc(-c2cccs2)c1C#N,30,-10,-21,-4,49*
O=C(NCc1ccccn1)c1ccc(Cl)cc1Cl,35,1,0,x,52*
C[C@H](CO)N1C[C@H](C)[C@@H](CN(C)S(=O)(=O)c2cccs2)Oc2ccc(NC(=O)NC3CCCCC3)cc2CC1=O,x,x,-4,x,2
CCOC(=O)c1c(C)oc2c1c(C(c1cccnc1)N1CCOCC1)c(O)c1ccccc12 (stereo not given),45,7,1,x,69*
Cc1noc(C)c1S(=O)(=O)Nc1ccc2c(c1)C(=O)N([C@H](C)CO)C[C@@H](C)[C@@H](CN(C)C(=O)Nc1ccc(F)cc1)O2,x,x,-2,x,2
SMILES,MITF TRPM1 HTS,Rtt109 HAT inh,C2C12 statin,Wnt bcat act,esBAF inh
Cc1c(/C=C/C(=O)c2ccccc2O)cnn1C,u,3,-1,-2,51*
Cc1occc1C(=O)NCCc1cccc(Cl)c1,66,-3,-1,x,52*
Cc1c(Cl)ccc2sc(NC(=O)c3ccco3)nc12,x,-2,-1,u,64*
CN(C)C(=O)c1ccc(-c2ccc3c(c2)[C@H]2[C@H](CCN2C(=O)c2cnccn2)[C@@H](CO)N3)cc1,x,x,-1,x,1
COCCN1C(=O)c2ccc(C(=O)Nc3cccnc3)cc2C1=O,-8,-11,3,1,-2
Cc1cccc(NC(=S)N2N=CCC2c2ccccc2)c1 (stereo not given),48,3,-2,6,49*
Cc1cccc(N(C)S(=O)(=O)c2nnc(NC(=O)c3ccco3)s2)c1,5,-1,-10,-2,-5

# Assay outcomes: PubChem BioAssay, Broad Institute
